Potency and viability data for 14 compounds are collected here from PubChem BioAssay (NCATS).

The target in experiment [1] is Retinaldehyde dehydrogenase 3 (Homo sapiens) (UniProt P47895). Put plainly: qHTS for Inhibitors of the Aldehyde Dehydrogenase Family (ALDH1A3) Primary screen (AID 2061315). Also: potency is read from the fitted curve at half-maximal effect.
Experiment [2] can be described thus: BET inhibitor-based combinations targeting novel dependencies in MECOM-rearranged (r) AML: SET-2 cell line (AID 2202231). Also: nearly all actives have a fitted effect of over 35% in size. As to conditions: SET-2 AML cells viability, CellTiter-Glo luminescence, 48 h; viability: hits give low values, series mostly up to about 46 µM. In outline:
(§1)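 AML cell lines seeded at 500 cells/well, treated with 11-point dose curves for 48 h. Viability by CellTiter-Glo luminescence, normalised to DMSO and empty wells; activity expressed as AUC and per-cell-line Z-transformed AUC.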
A general note: Cellular ATP, detected with luciferase, serves as a proxy for viable cell number.

Experiment [3] is described as follows: BET inhibitor-based combinations targeting novel dependencies in MECOM-rearranged (r) AML: OCI-AML3 cell line (AID 2202232). Also: potency is read from the fitted curve at half-maximal effect; nearly all actives have a fitted effect of over 35% in size. As to conditions: Potency: OCI-AML3 viability. The method, boiled down: as §1
In experiment [4] the target is Aldehyde dehydrogenase 1A1 (Homo sapiens) (UniProt P00352). The experiment is described as follows: qHTS for Inhibitors of the Aldehyde Dehydrogenase Family (ALDH1A1) Confirmatory screens (AID 2061316). Also: potency is read from the fitted curve at half-maximal effect; nearly all actives have a fitted effect of over 65% in size. A general note: Quantitative high-throughput screening tests each substance at several concentrations.

Results filed as inconclusive are left out. Where a call stands in place of a potency, no number is given. Values without a mark were called inactive. Activity calls are given as the source filed them. Calls follow the shape of the dose curve; as a rule, active = well fitted inhibition curve with a large enough effect; inconclusive = small, poorly fitted or top-dose-only effect; inactive = no such curve, though single readings can be large or run the other way.

For `Cc1cccc(N2CCN(C(=S)Nc3cc(C)ccn3)CC2)c1`, in experiment [1], the Potency result was “inactive”.

With `C/C=C/C1=CC2=C(CO1)C(=O)C(C)(OC(=O)c1c(C)cc(O)cc1OC)C(O)C2` (stereo unspecified), in experiment [1], the Potency entry was “inactive”.

`O=C(Cn1nc(-c2ccncc2)ccc1=O)NCCc1ccccc1`: the Potency entry in experiment [1] is “inactive”.

Regarding `CN(C)c1ccc(-c2nc3ncc(Cl)c(N4CCN(CC(=O)Nc5nccs5)CC4)c3[nH]2)cc1`, the Potency result in experiment [1] was “inactive”. Moreover, in experiment [2], the viability was 105%. In addition, in experiment [3], the Potency was 1.62 µM (active).

With `Cc1ccc([S+](=O)([O-])Nc2nn3c(=O)c4ccccc4nc3s2)cc1C`, the Potency result in experiment [1] was “inactive”. In experiment [4], the Potency was 12.7 µM (active).

Consider `O=c1c2ccccc2nc2sc(NS(=O)(=O)c3ccc4c(c3)CCC4)nn12`, for which, in experiment [1], the Potency result is “inactive”. Also, the Potency in experiment [4] was 8.96 µM (active).

As for `Cc1cc(C)nc(NC(=S)N2CCN(c3ccc(Cl)nn3)CC2)c1`, the Potency result in experiment [1] is “inactive”.

In the case of `O=C1c2ccccc2NC(c2ccc(-c3cccc(Cl)c3)o2)N1O` (stereo unspecified), the Potency result in experiment [1] is “inactive”. The Potency in experiment [4] was 22.5 µM (active).

For `CN(CC(=O)Nc1ccc(N2CCOCC2)cc1)Cc1cccc2ccccc12`, the Potency result in experiment [1] is “inactive”. Moreover, the Potency in experiment [4] is 11.3 µM (active).

Turning to `O=C(Cc1ccc(Cl)c(Cl)c1)Nc1ccc(S(=O)(=O)Nc2cccc(O)c2)cc1`, the Potency entry in experiment [1] was “inactive”.

In the case of `N#Cc1c(-c2ccccc2C(F)(F)F)nc2ccccc2c1NCc1ccc(-c2ccnc(C(F)(F)F)c2)cc1`, the Potency result in experiment [1] is “inactive”.

Turning to `COc1ccnc(CS(=O)c2nc3cc(OC(F)F)ccc3[nH]2)c1OC` (stereo unspecified), the Potency in experiment [1] was 31.6 µM (active).

On to `O=S1(=O)N=C(Oc2ccc(Br)cc2)c2ccccc21`, for which the Potency entry in experiment [1] is “inactive”. Moreover, the Potency in experiment [4] was 12.7 µM (active).

As to `COc1ccccc1O[C@@H]1O[C@H](CO)[C@H](O)[C@H](O)[C@H]1O`, the Potency entry in experiment [1] was “inactive”.

In general, viability refers to a read-out of living cells in per cent, often relative to untreated cells.
